Test [1] in a line: ATG_NFI_CIS: Attagene CIS-FACTORIAL HepG2 Assay for human Nuclear Factor I (NFI) (AID 2282989). The following applies: HepG2 cis-regulatory reporter, NFI response element transcription; actives raise or lower the signal. The procedure, abridged:
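Reporter transcription driven by endogenous transcription factors in HepG2 cells; 24 h treatment. Quantitation by labelled RT-PCR fragments on capillary electrophoresis, gain- or loss-of-signal relative to DMSO.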

The target of test [2] is Myc proto-oncogene protein (Homo sapiens) (UniProt P01106). Kind of test: ATG_Myc_CIS: Attagene CIS-FACTORIAL HepG2 Assay for human Myelocytomatosis (Myc) Proto-Oncogene Transcription Factor (AID 2282990). The following applies: HepG2, Attagene cis-reporter transcription factor activity; actives raise or lower the signal. The gist of the method:
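Cells of the HepG2 human liver line bear multiple cis-driven reporter transcription units. Reporter mRNA after 24 h exposure is reverse-transcribed, amplified, labelled and resolved by capillary electrophoresis, with gain- or loss-of-signal fitting relative to DMSO.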

Test [3] can be described thus: ATG_NF_kB_CIS: Attagene CIS-FACTORIAL HepG2 Assay for human Nuclear Factor Kappa B (NF-kB) (AID 2282991). The following applies: HepG2 Attagene cis-factorial NF-kB reporter mRNA; actives raise or lower the signal. The procedure, abridged:
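HepG2, transient multi-reporter transfection, cis promoter elements (endogenous TFs). 24 h exposure. Total RNA → RT → PCR → 6-FAM label → HpaI → CE. Gain/loss vs DMSO.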

Test [4] can be described thus: ATG_NRF2_ARE_CIS: Attagene CIS-FACTORIAL HepG2 Assay for human Nuclear Factor Erythroid 2 Related Factor 2 (NFR2) response to Antioxidant Response Elements (ARE) (AID 2282992).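 On AC50: reporter mRNA level measured by RT-PCR and capillary electrophoresis fluorescence.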 The following applies: HepG2 Attagene ARE/NRF2 reporter, transcription factor activity; actives raise or lower the signal. The gist of the method:
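Transient MRTU transfection of HepG2; 24 h compound exposure; TriZol RNA, RT with oligo(dT), PCR, 6-FAM primer extension, HpaI cut, CE. Bidirectional fit vs DMSO.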

Test [5] can be described thus: ATG_Oct_MLP_CIS: Attagene CIS-FACTORIAL HepG2 Assay for human Octamer-Binding Transcription Factor (Oct) (AID 2282993). The following applies: HepG2 Attagene cis-factorial Oct reporter, mRNA; actives raise or lower the signal. The gist of the method: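 Transfected HepG2 cells, 24 h treatment. Reporter mRNA quantified by RT-PCR–capillary electrophoresis; bidirectional fitting against DMSO.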

The target in test [6] is Cellular tumor antigen p53 (Homo sapiens) (UniProt P04637). Kind of test: ATG_p53_CIS: Attagene CIS-FACTORIAL HepG2 Assay for human p53 Transcription Factor (AID 2282994). The following applies: HepG2 p53 cis-element reporter, Attagene mRNA; actives raise or lower the signal. The gist of the method:
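HepG2, transient MRTU transfection (cis promoter elements, endogenous TFs); 24 h dosing; RNA isolation, RT-PCR, 6-FAM primer extension, HpaI digest, CE fluorescence; bidirectional fit vs DMSO.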

Test [7] in a line: BSK_3C_TissueFactor: BioMAP Diversity Plus: 3C Assay for Tissue Factor Biomarker Activity (AID 2282997). The conditions noted are these: BioMAP 3C HUVEC, tissue factor biomarker readout; actives raise or lower the signal. The gist of the method:
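HUVEC were treated 24 h, then surface tissue factor measured by ELISA and fitted bidirectionally against DMSO. Parallel SRB total-protein staining assessed overt cytotoxicity at the same time point.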

Test [8] can be described thus: BSK_3C_uPAR: BioMAP Diversity Plus: 3C Assay for Urokinase-type plasminogen activator receptor (uPAR) Biomarker Activity (AID 2282998). The following applies: BioMAP 3C HUVEC, uPAR biomarker ELISA; actives raise or lower the signal. The procedure, abridged: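 Readout: ELISA for surface uPAR. System: human umbilical vein endothelial primary cells, 24 h after chemical exposure. Analysis: bidirectional fit, DMSO baseline.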
(In an ELISA, binding on a coated surface is turned into a signal by an enzyme label.)

Test [9] is described as follows: BSK_3C_VCAM1: BioMAP Diversity Plus: 3C Assay for Vascular cell adhesion molecule 1 (VCAM1) Biomarker Activity (AID 2282999). The conditions noted are these: BioMAP 3C HUVEC, VCAM1 ELISA, cytokine-stimulated; actives raise or lower the signal. The gist of the method: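 Endothelial cells from human umbilical vein are treated with test chemical. At 24 h, VCAM-1 is measured by ELISA, and responses in either direction are fitted relative to DMSO.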

The nature of test [10]: BSK_4H_Eotaxin3: BioMAP Diversity Plus: 4H Assay for Eotaxin 3 Biomarker Activity (AID 2283000).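 Further: CCL26 protein level quantified by ELISA in parallel with SRB cytotoxicity check.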 The following applies: primary human endothelial cells (HUVEC); actives raise or lower the signal. The procedure, abridged: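 Eotaxin-3 (CCL26) levels were measured by ELISA in HUVEC primary cultures 24 h post-dosing. Gain or loss of signal was fitted in both directions, with DMSO serving as baseline and negative control.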

Read-out in test [11]: Intercellular Adhesion Molecule 1 (ICAM1), ICAM1 (gene 3383)
Put plainly: BSK_3C_ICAM1: BioMAP Diversity Plus: 3C Assay for Intercellular Adhesion Molecule 1 (ICAM1) Biomarker Activity (AID 2283003). The conditions noted are these: primary human endothelial cells (HUVEC); actives raise or lower the signal. The gist of the method: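 Human vascular endothelial primary cells, 3C conditions, 24 h treatment. ICAM-1 by ELISA.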

A short description of test [12]: BSK_3C_Proliferation: Cell Proliferation Assessment in the BioMAP Diversity Plus: 3C Assay (AID 2283006). The following applies: primary human endothelial cells (HUVEC). The gist of the method: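 Proliferation of human vascular endothelial primary cells after 48 h dosing, quantified as SRB-stained protein at 560 nm relative to DMSO.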
In test [13] the target is Nuclear receptor subfamily 1 group I member 2 (Homo sapiens) (UniProt O75469). Put plainly: ATG_PXR_TRANS: Attagene TRANS-FACTORIAL HepG2 Assay for human Pregnane X Receptor (PXR) (AID 2283008; active means hit-call score of the fitted dose curve at least 0.9, where 1 is the maximum). The procedure, abridged:
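Read-out is fluorescence of labelled reporter cDNA fragments separated by capillary electrophoresis after RT-PCR and HpaI digestion. Source: HepG2 cells carrying PXR-GAL4/UAS reporter constructs, treated 24 h; activity fitted upward relative to DMSO.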

Test [14] has as its target human RAR-related Orphan Receptor beta (RORb), RORB (gene 6096) (UniProt Q92753). Put plainly: ATG_RORb_TRANS: Attagene TRANS-FACTORIAL HepG2 Assay for human RAR-related Orphan Receptor beta (RORb) (AID 2283010; active means hit-call score of the fitted dose curve at least 0.9, where 1 is the maximum). The procedure, abridged:
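In this TRANS-format test, human HepG2 cells express chimeric NR-Gal4 fusion proteins driving GAL4-UAS reporters. After 24 h dosing, reporter transcripts are measured by fluorescent RT-PCR/capillary electrophoresis, with DMSO as negative control.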

The target of test [15] is human Peroxisome Proliferator-activated Receptor alpha (PPARa), PPARA (gene 5465) (UniProt Q07869). Put plainly: ATG_PPARa_TRANS: Attagene TRANS-FACTORIAL HepG2 Assay for human Peroxisome Proliferator-activated Receptor alpha (PPARa) (AID 2283001; active means hit-call score of the fitted dose curve at least 0.9, where 1 is the maximum;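 on AC50: potency for gain of reporter signal over DMSO so agonist or activator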). The procedure, abridged: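 Reporter transcripts from GAL4-UAS units in transfected HepG2 were quantified 24 h after dosing. Detection used reverse transcription, PCR, fluorescent primer extension and capillary electrophoresis, with DMSO as baseline.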

The target in test [16] is human Peroxisome Proliferator-activated Receptor delta (PPARd), PPARD (gene 5467) (UniProt Q03181). Kind of test: ATG_PPARd_TRANS: Attagene TRANS-FACTORIAL HepG2 Assay for human Peroxisome Proliferator-activated Receptor delta (PPARd) (AID 2283002; active means hit-call score of the fitted dose curve at least 0.9, where 1 is the maximum). The procedure, abridged: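 Cell-based TRANS reporter: HepG2, transient MRTU transfection, 24 h exposure. Readout = reporter mRNA (RT-PCR/CE, 6-FAM). Gain-of-signal fit vs DMSO control.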

The target in test [17] is Peroxisome proliferator-activated receptor gamma (Homo sapiens) (UniProt P37231). Kind of test: ATG_PPARg_TRANS: Attagene TRANS-FACTORIAL HepG2 Assay for human Peroxisome Proliferator-activated Receptor-gamma (PPARg) (AID 2283007; active means hit-call score of the fitted dose curve at least 0.9, where 1 is the maximum). The procedure, abridged: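 Multiplexed reporter transcription units in HepG2, 24 h dosing, reporter transcripts quantified by fluorescent RT-PCR and capillary electrophoresis. Increase over DMSO scored.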

Test [18] has as its target human Retinoic Acid Receptor gamma (RARg), RARG (gene 5916) (UniProt P13631). Kind of test: ATG_RARg_TRANS: Attagene TRANS-FACTORIAL HepG2 Assay for human Retinoic Acid Receptor gamma (RARg) (AID 2283009; active means hit-call score of the fitted dose curve at least 0.9, where 1 is the maximum;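 on AC50: AC50 is for reporter induction above DMSO meaning RARg activation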). The procedure, abridged: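 HepG2, RARg-GAL4 TRANS system, 24 h exposure; reporter mRNA by RT-PCR + CE fluorescence; increase over DMSO.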

Molecules are shown by their SMILES. Values joined by “and” are separate entries in the source; they are usually repeats but may differ in a detail not shown here. Equal entries are not always repeated. Inconclusive results are not listed. The source holds several records for some structures; these can differ, active in one and inactive in another. Active and inactive are the calls of the source. How the source made its calls, unless noted: active means hit-call score of the fitted dose curve at least 0.9, where 1 is the maximum; inactive means score below 0.9.

human Peroxisome Proliferator-activated Receptor delta (PPARd), PPARD (gene 5467), sequence (Q03181 whole entry, looked up): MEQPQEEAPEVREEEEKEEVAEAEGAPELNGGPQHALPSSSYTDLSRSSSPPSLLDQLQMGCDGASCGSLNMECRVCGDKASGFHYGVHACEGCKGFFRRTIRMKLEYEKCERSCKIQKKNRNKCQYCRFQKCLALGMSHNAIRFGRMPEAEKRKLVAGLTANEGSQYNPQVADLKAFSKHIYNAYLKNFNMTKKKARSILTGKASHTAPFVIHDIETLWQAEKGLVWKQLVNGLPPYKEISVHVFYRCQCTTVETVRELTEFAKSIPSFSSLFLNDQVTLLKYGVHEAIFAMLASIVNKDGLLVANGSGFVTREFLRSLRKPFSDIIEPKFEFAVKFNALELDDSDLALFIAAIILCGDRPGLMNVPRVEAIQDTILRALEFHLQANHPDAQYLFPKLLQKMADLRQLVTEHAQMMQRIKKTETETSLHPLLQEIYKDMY
Nuclear receptor subfamily 1 group I member 2 (Homo sapiens), sequence (O75469 whole entry, looked up, the tested form may be a part): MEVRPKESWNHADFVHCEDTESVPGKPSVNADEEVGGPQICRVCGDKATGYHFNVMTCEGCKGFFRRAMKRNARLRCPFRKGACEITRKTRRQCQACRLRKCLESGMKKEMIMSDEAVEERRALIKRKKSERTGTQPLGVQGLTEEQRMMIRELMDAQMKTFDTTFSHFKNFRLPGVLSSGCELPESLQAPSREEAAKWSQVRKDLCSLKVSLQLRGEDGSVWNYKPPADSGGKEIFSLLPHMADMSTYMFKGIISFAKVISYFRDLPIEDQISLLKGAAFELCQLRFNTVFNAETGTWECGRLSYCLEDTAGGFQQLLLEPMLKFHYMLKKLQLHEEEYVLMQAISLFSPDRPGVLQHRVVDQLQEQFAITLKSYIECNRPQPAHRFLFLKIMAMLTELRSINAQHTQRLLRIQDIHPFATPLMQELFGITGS
human Peroxisome Proliferator-activated Receptor alpha (PPARa), PPARA (gene 5465), sequence (Q07869 whole entry, looked up, the tested form may be a part): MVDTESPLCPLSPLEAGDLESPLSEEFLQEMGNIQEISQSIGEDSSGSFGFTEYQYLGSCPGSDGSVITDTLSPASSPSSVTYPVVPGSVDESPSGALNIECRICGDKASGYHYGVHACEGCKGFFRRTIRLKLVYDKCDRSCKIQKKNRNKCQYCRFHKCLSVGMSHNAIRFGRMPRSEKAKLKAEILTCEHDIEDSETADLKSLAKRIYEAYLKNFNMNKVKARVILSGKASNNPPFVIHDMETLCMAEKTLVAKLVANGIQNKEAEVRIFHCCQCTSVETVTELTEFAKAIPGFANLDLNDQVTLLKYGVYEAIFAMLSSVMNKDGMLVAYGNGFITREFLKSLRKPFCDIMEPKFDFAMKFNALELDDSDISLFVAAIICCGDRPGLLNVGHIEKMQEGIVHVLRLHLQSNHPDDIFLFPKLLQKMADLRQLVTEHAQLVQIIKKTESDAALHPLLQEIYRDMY
Cellular tumor antigen p53 (Homo sapiens), sequence (P04637 whole entry, looked up): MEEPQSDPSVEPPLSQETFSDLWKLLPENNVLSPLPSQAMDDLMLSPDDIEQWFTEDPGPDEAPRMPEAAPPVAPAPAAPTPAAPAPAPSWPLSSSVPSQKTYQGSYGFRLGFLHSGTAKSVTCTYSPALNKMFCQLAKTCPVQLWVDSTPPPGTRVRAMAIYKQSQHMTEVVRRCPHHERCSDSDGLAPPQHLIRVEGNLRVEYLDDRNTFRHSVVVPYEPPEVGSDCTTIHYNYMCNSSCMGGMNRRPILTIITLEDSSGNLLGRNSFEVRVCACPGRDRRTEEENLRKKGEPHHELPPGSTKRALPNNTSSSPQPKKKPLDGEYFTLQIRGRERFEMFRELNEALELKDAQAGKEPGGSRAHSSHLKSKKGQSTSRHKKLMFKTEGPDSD
Myc proto-oncogene protein (Homo sapiens), sequence (P01106 whole entry, looked up): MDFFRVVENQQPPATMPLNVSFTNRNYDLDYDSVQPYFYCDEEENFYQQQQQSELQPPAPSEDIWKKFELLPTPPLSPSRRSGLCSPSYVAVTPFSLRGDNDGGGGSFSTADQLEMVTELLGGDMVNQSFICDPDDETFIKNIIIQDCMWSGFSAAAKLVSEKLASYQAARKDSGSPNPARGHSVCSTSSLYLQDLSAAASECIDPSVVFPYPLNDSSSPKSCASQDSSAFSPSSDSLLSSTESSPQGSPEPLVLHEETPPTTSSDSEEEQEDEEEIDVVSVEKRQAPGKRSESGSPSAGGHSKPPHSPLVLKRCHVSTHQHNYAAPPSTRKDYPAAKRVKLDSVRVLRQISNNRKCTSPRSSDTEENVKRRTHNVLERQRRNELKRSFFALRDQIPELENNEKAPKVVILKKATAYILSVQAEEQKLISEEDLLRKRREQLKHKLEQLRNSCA
Peroxisome proliferator-activated receptor gamma (Homo sapiens), sequence (P37231 whole entry, looked up): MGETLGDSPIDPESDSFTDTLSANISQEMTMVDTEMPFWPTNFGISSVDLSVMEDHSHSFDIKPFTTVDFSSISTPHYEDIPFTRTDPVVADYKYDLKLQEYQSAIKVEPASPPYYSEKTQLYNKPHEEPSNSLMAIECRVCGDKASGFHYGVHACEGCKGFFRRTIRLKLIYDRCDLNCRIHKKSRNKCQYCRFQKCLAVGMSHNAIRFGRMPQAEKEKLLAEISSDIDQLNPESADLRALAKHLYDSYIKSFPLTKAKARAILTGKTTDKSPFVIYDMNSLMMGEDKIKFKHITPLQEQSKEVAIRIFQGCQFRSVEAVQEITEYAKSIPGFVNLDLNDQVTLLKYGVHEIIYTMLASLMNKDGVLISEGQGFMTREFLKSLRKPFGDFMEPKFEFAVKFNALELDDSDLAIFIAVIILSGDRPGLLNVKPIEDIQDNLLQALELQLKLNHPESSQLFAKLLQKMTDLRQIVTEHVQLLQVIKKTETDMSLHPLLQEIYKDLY
human Retinoic Acid Receptor gamma (RARg), RARG (gene 5916), sequence (P13631 whole entry, looked up, the tested form may be a part): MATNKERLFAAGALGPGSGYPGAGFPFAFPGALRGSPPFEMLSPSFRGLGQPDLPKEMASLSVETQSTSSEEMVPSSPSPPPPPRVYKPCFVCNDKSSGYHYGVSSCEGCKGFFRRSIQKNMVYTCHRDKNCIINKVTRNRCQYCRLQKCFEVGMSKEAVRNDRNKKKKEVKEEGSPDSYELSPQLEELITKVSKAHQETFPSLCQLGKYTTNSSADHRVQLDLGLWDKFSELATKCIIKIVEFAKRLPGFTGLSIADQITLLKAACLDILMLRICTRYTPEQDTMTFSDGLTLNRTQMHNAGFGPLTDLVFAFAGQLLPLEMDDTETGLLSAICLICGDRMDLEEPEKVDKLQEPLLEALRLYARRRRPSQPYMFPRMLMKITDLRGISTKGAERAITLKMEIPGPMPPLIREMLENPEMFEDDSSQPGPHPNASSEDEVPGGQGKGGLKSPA
human RAR-related Orphan Receptor beta (RORb), RORB (gene 6096), sequence (Q92753 whole entry, looked up, the tested form may be a part): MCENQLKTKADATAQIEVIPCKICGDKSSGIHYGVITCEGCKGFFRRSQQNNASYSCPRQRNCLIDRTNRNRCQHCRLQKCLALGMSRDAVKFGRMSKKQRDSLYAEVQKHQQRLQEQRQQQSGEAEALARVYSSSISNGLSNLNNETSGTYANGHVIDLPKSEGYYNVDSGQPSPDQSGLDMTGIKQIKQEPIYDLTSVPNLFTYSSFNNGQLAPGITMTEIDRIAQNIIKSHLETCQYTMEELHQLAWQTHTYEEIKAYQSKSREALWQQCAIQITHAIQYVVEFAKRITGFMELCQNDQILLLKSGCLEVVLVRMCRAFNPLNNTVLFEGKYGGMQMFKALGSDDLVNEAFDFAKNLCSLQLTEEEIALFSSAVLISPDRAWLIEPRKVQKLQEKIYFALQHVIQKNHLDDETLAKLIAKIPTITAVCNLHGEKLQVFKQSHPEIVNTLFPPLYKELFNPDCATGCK

In general, AC50 refers to the concentration at which the activity in the assay is half-maximal. On to `O=C(NO)c1ccccc1`, for which the result in test [1], in test [2], in [4], in test [5], in [7] and in test [8] was inactive. In addition, the outcome in test [9], in test [10], in [11], in test [12], in [13] and in [14] was inactive. Moreover, the concentration at half-maximal activity (AC50) in test [3] was 22 µM (active) [middle of 4 runs]; in [4], 16.2 µM (active) and 18.5 µM (active); in test [6], 35.3 µM (active) [middle of 4 runs].

As to `CCOC(=O)CN[C@@H](C(=O)N1CC[C@H]1C(=O)NCc1ccc(/C(N)=N/O)cc1)C1CCCCC1`, the molecule was called inactive in [1], in test [2], in test [3], in [4], in test [5] and in test [6]. Also, the result in [7], in test [8], in test [10], in test [15], in test [16] and in test [11] was inactive. Also, the result in test [12], in test [17], in [13] and in test [18] was inactive.

`CCCCCCCCCCCC[N+](C)(C)Cc1ccccc1`: the molecule was called inactive in [1], in test [2], in test [3], in test [4], in test [5] and in test [15]. Also, the molecule was called inactive in test [16], in test [17], in test [13] and in test [14]. Also, the AC50 is 9.38 µM (active) in [4], 13.5 µM (active) in test [5], 68.2 µM (active) in [15] and 155 µM (active) in test [18].

For the molecule `COc1ccccc1NC(=O)c1cc2ccccc2cc1O`, the half-maximal activity concentration (AC50) is 30.4 µM (active) in [1]; 100 µM (active) in test [2]; 26.7 µM (active) in test [5]; 17.4 µM (active) in test [6]; 8.06 µM (active) in test [17]; 1.23 µM (active) in [13]. For the same molecule, the molecule was classed as inactive in test [3], in test [4], in test [15] and in test [18].

For the origin of these results see PubChem BioAssay (EPA / NIEHS).
